Among the data in PubChem BioAssay (EPA / NIEHS) are outcome and AC50 values, retold here.

Read-out in assay [1]: Human Leukocyte Antigen - DR isotype (HLADR), HLA-DRA (gene 3122)
The assay can be described thus: BSK_CASM3C_HLADR: BioMAP Diversity Plus: CASM3C Assay for Human Leukocyte Antigen - DR isotype (HLADR) Biomarker Activity (AID 2283043).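 Note: cell-surface HLA-DR protein level quantified by ELISA.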 To be noted: primary human coronary artery smooth muscle cells; actives raise or lower the signal.

Read-out in assay [2]: Macrophage colony-stimulating factor (MCSF), CSF1 (gene 1435)
Put plainly: BSK_CASM3C_MCSF: BioMAP Diversity Plus: CASM3C Assay for Macrophage colony-stimulating factor (MCSF) Biomarker Activity (AID 2283044).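 Note: M-CSF protein amount quantified by ELISA after 24 h exposure.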 To be noted: primary human coronary artery smooth muscle cells; actives raise or lower the signal.

Read-out in assay [3]: Low-density lipoprotein receptor (LDLR), LDLR (gene 3949)
Put plainly: BSK_CASM3C_LDLR: BioMAP Diversity Plus: CASM3C Assay for Low-density lipoprotein receptor (LDLR) Biomarker Activity (AID 2283045).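 Note: LDLR protein level on the cell surface quantified by ELISA.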 The following applies: primary human coronary artery smooth muscle cells; actives raise or lower the signal.

Read-out in assay [4]: Monocyte Chemoattractant Protein-1 (MCP1), CCL2 (gene 6347)
Put plainly: BSK_CASM3C_MCP1: BioMAP Diversity Plus: CASM3C Assay for Monocyte Chemoattractant Protein-1 (MCP1) Biomarker Activity (AID 2283046).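 Note: MCP-1 level quantified by ELISA 24 h after dosing.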 The following applies: primary human coronary artery smooth muscle cells; actives raise or lower the signal.

A short description of assay [5]: BSK_CASM3C_Proliferation: Cell Proliferation Assessment in the BioMAP Diversity Plus: CASM3C Assay (AID 2283047).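 Note: sulforhodamine B total protein stain as relative cell number at 560 nm; sub-confluent cells exposed 48 h before staining; fitted both ways against DMSO so gain or loss of cell number.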 The following applies: primary human coronary artery smooth muscle cells.
Read-out in assay [6]: Monokine induced gamma interferon (MIG), CXCL9 (gene 4283)
The assay can be described thus: BSK_CASM3C_MIG: BioMAP Diversity Plus: CASM3C Assay for Monokine induced gamma interferon (MIG) Biomarker Activity (AID 2283048).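 Note: MIG protein level measured by ELISA.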 The following applies: primary human coronary artery smooth muscle cells; actives raise or lower the signal.

Read-out in assay [7]: serum amyloid A (SAA), SAA1 (gene 6288)
Put plainly: BSK_CASM3C_SAA: BioMAP Diversity Plus: CASM3C Assay for serum amyloid A (SAA) Biomarker Activity (AID 2283049).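 Note: SAA protein level quantified by ELISA.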 The following applies: primary human coronary artery smooth muscle cells; actives raise or lower the signal.

The nature of assay [8]: BSK_CASM3C_SRB: Viability Assessment in the BioMAP Diversity Plus: CASM3C Assay (AID 2283050).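 Note: total protein by SRB staining as cytotoxicity measure in parallel cultures; cells exposed to compound for 24 h.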 To be noted: primary human coronary artery smooth muscle cells.
Read-out in assay [9]: Thrombomodulin, THBD (gene 7056)
The assay can be described thus: BSK_CASM3C_Thrombomodulin: BioMAP Diversity Plus: CASM3C Assay for Thrombomodulin Biomarker Activity (AID 2283051).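 Note: thrombomodulin protein level measured by ELISA 24 h after dosing.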 The following applies: primary human coronary artery smooth muscle cells; actives raise or lower the signal.

Read-out in assay [10]: Tissue Factor, F3 (gene 2152)
The assay can be described thus: BSK_CASM3C_TissueFactor: BioMAP Diversity Plus: CASM3C Assay for Tissue Factor Biomarker Activity (AID 2283052).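 Note: cell surface tissue factor protein level read by ELISA.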 To be noted: primary human coronary artery smooth muscle cells; actives raise or lower the signal.

Read-out in assay [11]: Interferon-gamma inducible Protein 10 (IP10), CXCL10 (gene 3627)
Put plainly: BSK_hDFCGF_IP10: BioMAP Diversity Plus: hDFCGF Assay for Interferon-gamma inducible Protein 10 (IP10) Biomarker Activity (AID 2283053). The following applies: primary human foreskin fibroblasts; actives raise or lower the signal. A digest of the protocol: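 ELISA read-out of IP-10 (CXCL10) from primary human skin fibroblasts, 24 h after compound addition. Gain or loss of signal versus DMSO baseline, bidirectional curve fitting.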

Read-out in assay [12]: Urokinase-type plasminogen activator receptor (uPAR), PLAUR (gene 5329)
The assay can be described thus: BSK_CASM3C_uPAR: BioMAP Diversity Plus: CASM3C Assay for Urokinase-type plasminogen activator receptor (uPAR) Biomarker Activity (AID 2283054).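 Note: cell-surface uPAR protein level quantified by ELISA.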 The following applies: primary human coronary artery smooth muscle cells; actives raise or lower the signal.

Read-out in assay [13]: Vascular cell adhesion molecule 1 (VCAM1), VCAM1 (gene 7412)
The assay can be described thus: BSK_CASM3C_VCAM1: BioMAP Diversity Plus: CASM3C Assay for Vascular cell adhesion molecule 1 (VCAM1) Biomarker Activity (AID 2283055).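 Note: VCAM-1 protein level quantified by ELISA on the cells.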 To be noted: primary human coronary artery smooth muscle cells; actives raise or lower the signal.

Read-out in assay [14]: Collagen III, COL3A1 (gene 1281)
Put plainly: BSK_hDFCGF_CollagenIII: BioMAP Diversity Plus: hDFCGF Assay for Collagen III Biomarker Activity (AID 2283056). The following applies: primary human foreskin fibroblasts; actives raise or lower the signal. A digest of the protocol: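 Human foreskin primary fibroblasts were exposed to test chemicals for 24 h, after which collagen III was quantified by ELISA. Activity was fitted bidirectionally against DMSO as negative control and baseline.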

Read-out in assay [15]: Epidermal growth factor receptor (EGFR), EGFR (gene 1956)
The assay can be described thus: BSK_hDFCGF_EGFR: BioMAP Diversity Plus: hDFCGF Assay for Epidermal growth factor receptor (EGFR) Biomarker Activity (AID 2283057). To be noted: primary human foreskin fibroblasts; actives raise or lower the signal. A digest of the protocol: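 ELISA readout of EGFR on human dermal fibroblasts (primary foreskin cells), 24 h post-dosing; bidirectional curve fit vs DMSO baseline, gain or loss of signal scored.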

Read-out in assay [16]: Interleukin-8 (IL8), CXCL8 (gene 3576)
The assay can be described thus: BSK_hDFCGF_IL8: BioMAP Diversity Plus: hDFCGF Assay for Interleukin-8 (IL8) Biomarker Activity (AID 2283058). The following applies: primary human foreskin fibroblasts; actives raise or lower the signal. A digest of the protocol:
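hDFCGF human dermal fibroblasts; 24 h chemical exposure; IL-8 by ELISA; bidirectional curve fit vs DMSO baseline; gain or loss of signal scored.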

Assay [17] can be described thus: BSK_hDFCGF_Proliferation: Cell Proliferation Assessment in the BioMAP Diversity Plus: hDFCGF Assay (AID 2283059).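 Note: curves fitted for both rise and fall of signal versus DMSO baseline.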 The following applies: primary human foreskin fibroblasts. An outline of the steps: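 Primary human foreskin fibroblasts, sub-confluent; […]; 10% TCA fix, 0.1% SRB stain, A560 total protein. Gain/loss fitted bidirectionally vs DMSO control.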

Read-out in assay [18]: Macrophage colony-stimulating factor (MCSF), CSF1 (gene 1435)
Put plainly: BSK_hDFCGF_MCSF: BioMAP Diversity Plus: hDFCGF Assay for Macrophage colony-stimulating factor (MCSF) Biomarker Activity (AID 2283060). The following applies: primary human foreskin fibroblasts; actives raise or lower the signal. A digest of the protocol: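 Human foreskin primary fibroblasts were treated with test chemical for 24 h, and M-CSF was then measured by ELISA. Data were fitted bidirectionally against DMSO as the negative control and activity baseline.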

A short description of assay [19]: BSK_hDFCGF_SRB: Viability Assessment in the BioMAP Diversity Plus: hDFCGF Assay (AID 2283061).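 Note: cells exposed to compound for 24 h before the read.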 The following applies: primary human foreskin fibroblasts. A digest of the protocol:
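Human foreskin primary fibroblasts were treated with compound and assessed 24 h after dosing. Total protein was measured by sulforhodamine B staining (0.1% SRB after 10% TCA fixation, 560 nm read) as a cytotoxicity marker, with bidirectional fitting against DMSO baseline.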

Read-out in assay [20]: TIMP metallopeptidase inhibitor 1 (TIMP1), TIMP1 (gene 7076)
Put plainly: BSK_hDFCGF_TIMP1: BioMAP Diversity Plus: hDFCGF Assay for TIMP metallopeptidase inhibitor 1 (TIMP1) Biomarker Activity (AID 2283062). To be noted: primary human foreskin fibroblasts; actives raise or lower the signal. An outline of the steps: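 Primary human foreskin fibroblasts in the hDFCGF system were dosed with compound for 24 h, then TIMP-1 was measured by ELISA. Activity was fitted bidirectionally relative to DMSO control; parallel SRB staining assessed cytotoxicity.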

The source made the active and inactive calls. Rule for the calls: active = hit-call score of the fitted dose curve at least 0.9, where 1 is the maximum; inactive = score below 0.9.

`c1ccc2n[nH]nc2c1`: the result in assay [1], in assay [2], in assay [3], in [4], in [5] and in assay [6] was inactive. The result in [7], in assay [8], in assay [9], in assay [10], in [11] and in [12] was inactive. The outcome in [13], in [14], in [15], in assay [16], in assay [17] and in assay [18] was inactive. Besides, the result in assay [19] and in assay [20] was inactive.

In general, AC50 refers to the midpoint of the concentration-response curve, whichever way the signal moves. With `CCOC(=O)O[C@H](C)OC(=O)c1ccc2c(c1)cc(C(=O)NC1CCN(C(C)C)CC1)n2Cc1cc(-c2ccc(Cl)s2)on1`, the AC50 in assay [1] is 5.85 µM (active); in assay [2], 5.13 µM (active); in assay [4], 7.49 µM (active); in [5], 2.41 µM (active); in [6], 9.34 µM (active); in assay [7], 6.05 µM (active). Also, the AC50 was 6.15 µM (active) in [8]; 9.19 µM (active) in assay [9]; 7.43 µM (active) in assay [10]; 4.62 µM (active) in [11]; 6.27 µM (active) in assay [12]; 10.3 µM (active) in [13]. Besides, the AC50 in [14] was 4.13 µM (active); in assay [15], 4.85 µM (active); in assay [16], 6.12 µM (active); in [17], 1.72 µM (active); in [18] it was 5.16 µM (active); in [19], 4.96 µM (active). For the same compound, the concentration at half-maximal activity (AC50) in assay [20] was 4.35 µM (active). For the same compound, the outcome in assay [3] was inactive.

On to `CC(C)(O)c1ccc(CNC(=O)c2cccnc2Oc2ccc3nonc3c2)cc1`, for which the result in assay [1], in [2], in assay [3], in assay [4], in assay [5] and in assay [6] was inactive. Besides, the result in assay [8], in assay [9], in assay [10], in assay [11], in assay [12] and in assay [13] was inactive. In addition, the outcome in assay [14], in [15], in assay [16], in assay [17], in assay [18] and in assay [19] was inactive. For the same compound, the outcome in assay [20] was inactive. Further, in assay [7], the AC50 is 27.5 µM (active).

Turning to `Cc1ccc2oc(CN(Cc3ccccc3)C(=O)Nc3c(F)cc(F)cc3F)c(-c3ccc(Cl)cc3)c2c1`, the outcome in [1], in [2], in assay [3], in assay [4], in [5] and in [6] was inactive. Besides, the result in [7], in assay [8], in assay [9], in assay [10], in assay [12] and in assay [13] was inactive. Further, the result in [14], in assay [15], in assay [16], in assay [17], in assay [18] and in assay [19] was inactive. For the same compound, the result in assay [20] was inactive. The AC50 in assay [11] is 5.68 µM (active).
